# Source: PubChem BioAssay (Emory University Molecular Libraries Screening Center)
# Only a selection was taken, and hits are over-represented in it overall.
# Measles inh: inhibitors of measles virus growth in infected cells. 33,000 compounds, 0.1% hits. z-score (no concentration beside the values). AID 745. infected Vero cells, GFP fluorescence, 64 h; hits give low values; in the data active = z-score below about -3
# An asterisk follows results filed as active.
SMILES,Measles inh
COc1ccc(C2C3C(=O)N(c4ccc(C)cc4)C(=O)C3ON2c2ccccc2C)c(OC)c1 (stereo not drawn),0.07
CCOc1cccc2c1OC1(C)NC(=S)NC2C1C(=O)Nc1ccc(C)cc1C (stereo not drawn),0.33
C=CCSc1nnc2c(n1)OC(c1cccs1)Nc1ccccc1-2 (stereo not drawn),0.07
N=c1n(CCO)c2ccccc2n1CCN1CCCCC1,-0.81
CC(=O)NC(c1ccccc1)c1cc(Cl)c2cccnc2c1O (stereo not drawn),-0.77
Cc1ccc(C(=O)CC2(O)C(=O)N(Cc3ccccc3)c3ccccc32)cc1 (stereo not drawn),-0.1
O=C(CCN1C(=O)COc2ccccc21)NCCc1ccc(Cl)cc1,-0.22
O=C(Nc1nc2ccccc2s1)c1ccc(NC(=O)C2CCCCC2)cc1,-0.02
C=C1CSc2nc(=O)c3c4c(sc3n21)CCC4,-3.1*
O=C(Nc1cccc(-c2nc3cc(Cl)ccc3o2)c1)c1ccc(Br)o1,-0.44
CC1CCC(NC(=O)C2c3ccccc3C(=O)N2CCCN2CCOCC2)CC1 (stereo not drawn),-4.9*
COc1ccc(C(=O)COC(=O)C2CCN(S(=O)(=O)c3ccc4ccccc4c3)CC2)cc1,-0.45
COc1cccc(C(=O)Nc2ccc(S(=O)(=O)Nc3nc(C)cc(C)n3)cc2)c1,0.58
O=C(OCc1ccccc1)c1cccc(N2C(=O)C3C4CCC(C4)C3C2=O)c1 (stereo not drawn),0.3
O=C(NCCN1CCCC1)C1CCN(S(=O)(=O)c2cccc3nsnc23)CC1,0.15
Cc1ccc(NC(=O)C2C3NC(=S)NC2(C)Oc2ccc(Br)cc23)c(C)c1 (stereo not drawn),-3.3*
COc1cc(C(=O)c2ccccc2)c([N+](=O)[O-])cc1OC,-3*
Cc1ccccc1N=c1oc2ccc(Br)cc2cc1C(N)=O,1.4
Cc1noc(C)c1S(=O)(=O)Nc1ccc(C(=O)Nc2ccc(C(C)C)cc2)cc1,-3.7*
COc1ccc(Br)cc1CN1C(=O)c2ccccc2C1C(=O)NC1CCC(C)CC1 (stereo not drawn),-1
Cc1cccc(N2CCN(S(=O)(=O)c3ccc4c(c3)CCC(=O)N4)CC2)c1C,-0.49
O=S(=O)(Nc1cccc(C(F)(F)F)c1)c1cnc[nH]1,0.38
CC(=O)Oc1cccc2cccnc12,-0.4
Cc1ccc(/C(O)=C2\C(=O)C(=O)N(CCCN(C)C)C2c2cccnc2)cc1 (stereo not drawn),-1.8
CCC(C)OC(=O)C1=C(C)NC2=C(C(=O)C(C(=O)OC)C(C)C2)C1c1ccc(C(F)(F)F)cc1 (stereo not drawn),-0.44
SMILES,Measles inh
CCc1ccc(NC(=O)C2CCN(C(=O)c3ccccc3C)CC2)cc1,-5*
CC(=O)Nc1ccc(N2C(=O)c3ccc(Br)cc3C2=O)cc1,-0.35
COc1ccc(Nc2nc(-c3ccc(C)cc3)nc3ccccc23)cc1OC,-1.9
COc1ccc(-n2c(C=Cc3cccc4ccccc34)nc3ccccc3c2=O)c(OC)c1,1.1
Cc1cc(N2CCN(C)CC2)nc2ccc(NC(=O)c3cccc(C(F)(F)F)c3)cc12,0.66
CCC(=O)N1c2ccccc2-c2nnc(SC)nc2OC1c1ccc(I)o1 (stereo not drawn),0.63
COc1cccc(Oc2nc3c(c(=O)n(C)c(=O)n3C)n2Cc2ccccc2Cl)c1,-0.12
COc1ccc([N+](=O)[O-])cc1NC(=O)c1cccc(F)c1,-5.2*
COC(=O)c1c(NC(=O)c2ccc(C)c([N+](=O)[O-])c2)sc2c1CCC2,1.6
COc1cc(C)ccc1S(=O)(=O)NCc1ccco1,0.43
O=C(NCCN1CCOCC1)C1CCCN(S(=O)(=O)c2cccc3nsnc23)C1 (stereo not drawn),-0.04
CC(=O)Oc1ccc2nc(CN3C(=O)c4ccccc4C3=O)oc(=O)c2c1,-1
COc1ccccc1N1CCN(C(=O)Cn2cnc3sc(C)c(C)c3c2=O)CC1,0.11
O=C(Nc1ccc(-c2nc3ccccc3o2)cc1)c1ccccc1F,-1.2
COc1cccc(C(=O)N2CCN(c3nc4ccc([N+](=O)[O-])cc4s3)CC2)c1,1.2
COc1ccc(C)cc1NC(=O)C1CCN(C(=O)c2ccccc2C)CC1,-0.49
Cc1cc(C(=O)Nc2sc3c(c2C(=O)OC(C)C)CCCC3)ccc1[N+](=O)[O-],1.6
O=C(CSc1ncccc1C(=O)n1ccnc1)N1CCCCCC1,-0.31
CC1CN(C(=O)c2c(NC(=O)c3ccc(Cl)cc3)sc3c2CCC(C(C)(C)C)C3)CC(C)O1 (stereo not drawn),0.09
CC(=O)N1CCc2c(sc(NC(=O)c3ccc(S(=O)(=O)N4CCCC4)cc3)c2C(N)=O)C1,-0.2
O=C(Nc1cc(O)cc([N+](=O)[O-])c1)c1nn2c(C(F)(F)F)cc(-c3cccs3)nc2c1Cl,-0.65
CC(NC(=O)c1ccc(CSCc2cccc(Cl)c2)o1)c1ccccc1 (stereo not drawn),2.1
COc1ccc(Nc2ncnc3c2cnn3-c2ccccc2)c(OC)c1,-3.3*
CC1(C)C(=O)N(Cc2ccc([N+](=O)[O-])cc2)c2ccccc2N1C(=O)c1ccc(Br)cc1,-0.47
CCCCCSc1nc2n(n1)C(c1ccc(Cl)cc1)C1=C(CCCC1=O)N2 (stereo not drawn),-0.53
SMILES,Measles inh
COc1ccc([N+](=O)[O-])cc1NC(=O)c1cccc(C(=O)Nc2cc([N+](=O)[O-])ccc2OC)c1,-0.38
COc1ccc(C2C(C(=O)Nc3ccccn3)CCC(=O)N2c2cc(OC)c(OC)c(OC)c2)cc1 (stereo not drawn),0.29
O=C1OC2(C(=O)c3ccccc3C2=O)/C(=C(\O)c2ccc(Br)cc2)C1=O,0.05
COc1ccc(CC(=O)Nc2ccc(S(=O)(=O)Nc3nc(C)cc(C)n3)cc2)cc1,1.5
CCN(CCNS(=O)(=O)c1cc(Br)cc2c1N(C(C)=O)CC2)c1ccccc1,0.44
COc1ccc(-c2nc(SCC(=O)Nc3ccc(C(C)=O)cc3)c3c(=O)n(C)c(=O)n(C)c3n2)cc1,0.47
COc1ccc(N2C(=O)NC3CC2(C)Oc2ccc(Cl)cc23)cc1 (stereo not drawn),-1.5
CC1CCC(C(=O)NC(C(=O)NCc2ccccn2)C(C)C)CC1 (stereo not drawn),-3.1*
COc1ccc(N(C)C(=O)c2cc3cc4cc(OC)ccc4nc3s2)c(OC)c1,-0.27
O=S(=O)(Nc1ccc(Cl)cc1)c1cnc[nH]1,-3.5*
CCOc1ccc(NC(=O)CN2C(=O)C3C4CCC(C4)C3C2=O)cc1 (stereo not drawn),-3.2*
CCCCOc1ccc(N2C(=O)C3C4C=CC(C4)C3C2=O)cc1 (stereo not drawn),-3.3*
CCOc1cc(C(NC(=O)CC)c2cc([N+](=O)[O-])c3cccnc3c2O)ccc1O (stereo not drawn),-0.83
COc1ccc2cc3cc(C(=O)NCCN(C)Cc4ccccc4)sc3nc2c1,0.38
CCCCN(CCCC)S(=O)(=O)c1cc(Br)cc2c1N(C(C)=O)CC2,-0.06
O=C(CCN1C(=O)COc2ccccc21)NCCN1CCc2ccccc2C1,-6.4*
CCN(CCNC(=O)C1CCCN(S(=O)(=O)c2cccc3nsnc23)C1)c1ccccc1 (stereo not drawn),-3.3*
CC(C)CCNC(=O)CSc1nc2ccsc2c(=O)n1Cc1ccc2c(c1)OCO2,-0.28
COCCn1c(=O)[nH]c2cc(C(=O)NCCN3CCN(c4ccccc4)CC3)ccc2c1=O,-3.6*
CCCOc1ccc2oc(=O)c3c(c2c1)CCCN3C(=O)CN1CCC(C(=O)OCC)CC1,0.56
CCN(c1ccccc1)S(=O)(=O)c1ccc2[nH]cc(C(=O)NC3CCCCC3)c(=O)c2c1,-2.1
COc1ccc(OC)c(-n2c(=S)[nH]c3cc(C(=O)Nc4ccc5c(c4)CCC5)ccc3c2=O)c1,1.9
Cc1cccc(C(=O)Nc2sc3c(c2C(=O)NCc2ccco2)CCCC3)c1,-0.65
